Assay [1] has as its system Wnt5a (protein binding on small-molecule microarray). In words: Wnt5a binders on small-molecule microarray, primary screen, biophysical, 635/667 nm fluorescence (AID 1142).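 Also: fluorescence read at 667 nm with signal to noise per printed feature.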 The conditions noted are these: 635 nm fluorescence, higher = more signal.
The nature of assay [2]: cell viability in Huh7 cells, primary screen, cytotoxicity control for HCV replication inhibitor project, CellTiter-Glo luminescence, basal, 48 h (AID 1143).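 Also: Huh7 hepatoma cells carrying a hepatitis C replication reporter with no stimulus; test concentration not given here.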 The conditions noted are these: Huh7 HCV replicon, higher = more signal, called active from +8 up or from −8 down. For orientation: ATP-based viability assays read luminescence as a measure of living cells.
Assay [3] in a line: P. aeruginosa biofilm formation inhibitors, primary screen, PAO1 strain, BacTiter-Glo luminescence, LB-PBS (AID 1144). As to conditions: 12 h, higher = more signal.
Assay [4] can be described thus: CREB reporter modulators without forskolin, primary screen, cell-based, PC12, CRE-LacZ reporter, unstimulated (AID 1145). As to conditions: no forskolin, luminescence, 4.5 h, higher = more signal, called active from +8 up or from −8 down.
Assay [5] can be described thus: CREB reporter modulators under forskolin, primary screen, cell-based, PC12, CRE-LacZ reporter, forskolin-stimulated (AID 1146).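 Also: PC12 cells with 6xCRE LacZ reporter stimulated by forskolin 10 µM; beta-galactosidase reporter signal reflecting CREB driven transcription.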 The conditions noted are these: luminescence, 4.5 h, higher = more signal, called active from +8 up or from −8 down.
Assay [6] deals with Streptavidin (Streptomyces avidinii) (UniProt P22629). In words: streptavidin binders on small-molecule microarray, primary screen, artefact control for SMM compound annotation, biophysical, 635/667 nm fluorescence (AID 1147).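 Also: signal reflects streptavidin binding to arrayed compounds as a control protein.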 The conditions noted are these: streptavidin binding, higher = more signal.
Assay [7] can be described thus: small-molecule binders of probe aInhba, primary screen, biochemical, small-molecule microarray, 635/667 nm fluorescence (AID 1148).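 Also: score merges 667nm spot fluorescence with signal-to-noise for antibody binding to printed compounds.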 As to conditions: higher = more signal.
The target in assay [8] is Torsin-1A (Homo sapiens) (UniProt O14656). In words: torsin A binders from cell lysate, primary screen, small-molecule microarray, wild-type, 635/667 nm (AID 1149). The conditions noted are these: COS7 hTOR1A-WT lysate, 635 nm fluorescence, higher = more signal.
The target is the same in assay [9]. In words: small-molecule binders of mutant TOR1A in lysate, primary screen, cell lysate, small-molecule microarray, COS7 lysate, 635/667 nm fluorescence (AID 1150).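 Also: score pools 667 nm emission and signal to noise measuring lysate protein binding.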 The conditions noted are these: COS7 hTOR1A mutant lysate, 635 nm fluorescence, higher = more signal.
Assay [10] relates to Sonic hedgehog protein (Shh). Nature of the assay: small-molecule binders of Shh protein, primary screen, biochemical, small-molecule microarray, 635/667 nm fluorescence (AID 1151).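 Also: Shh protein binding to compounds spotted on small-molecule microarray slides; score combines spot fluorescence intensity with signal-to-noise across triplicate slides.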 As to conditions: small-molecule microarray binding, 635 nm fluorescence; higher = more signal.
The nature of assay [11]: E. coli DRC41 culture turbidity changes, primary screen, E. coli filamentation inducer project, strain DRC41, OD650, 48 h (AID 1152).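 Also: E. coli MC1000 strain DRC41 lacking acrAB efflux pump and sulA.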 The conditions noted are these: E. coli DRC41 (acrAB sulA), higher = more signal, called active from +8 up or from −8 down.
A short description of assay [12]: small-molecule binders of probe aLefty1, primary screen, biochemical, small-molecule microarray, 635/667 nm fluorescence (AID 1153).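 Also: score merges spot fluorescence with signal-to-noise ratio from the scanned slide images.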 The conditions noted are these: higher = more signal.
The nature of assay [13]: PSAC antagonists in infected red cells, primary screen, cell-based, P. falciparum Indochina, OD700, 1 h (AID 1154). The conditions noted are these: P. falciparum Indochina infected RBC osmotic lysis, higher = more signal, called active from +8 up or from −8 down.
Assay [14] in a line: PSAC antagonists in infected red cells, primary screen, cell-based, P. falciparum Indochina, OD700, 2 h (AID 1155).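 Also: lysis reports solute entry through the parasite surface anion channel PSAC; channel blockers reduce lysis of infected cells.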 As to conditions: P. falciparum Indochina infected erythrocytes, osmotic lysis OD700; higher = more signal, called active from +8 up or from −8 down.
A short description of assay [15]: osmotic lysis modulators in infected erythrocytes, primary screen, PSAC antagonist project, cell-based, P. falciparum Indochina, OD700, 3 h (AID 1156). The conditions noted are these: higher = more signal, called active from +8 up or from −8 down.
Assay [16] in a line: PSAC antagonists in infected red cells, primary screen, cell-based, P. falciparum Indochina, OD700, 18 h (AID 1157). The conditions noted are these: P. falciparum Indochina infected erythrocytes, osmotic lysis OD700, 18 h; higher = more signal, called active from +8 up or from −8 down.
Assay [17] is described as follows: modulators of S6 phosphorylation in cells, primary screen, cell-based, A549, cytoblot, luminescence, serum-stimulated (AID 1158).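 Also: serum-stimulated A549 lung adenocarcinoma cells; signal is phosphorylated S6 detected by cytoblot immunostaining with HRP secondary.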 As to conditions: A549 phospho-S6 cytoblot, 5 h, higher = more signal.
For assay [18], the target named is NADPH oxidase 2 (Homo sapiens) (UniProt P04839). In words: NOX2-dependent H2O2 signal modulators, primary screen, NOX inhibitor project, cell-based, HEK293-NOX2, PMA-stimulated, Amplex Red fluorescence (AID 1159). Also: test concentration not given here. As to conditions: 45 min, higher = more signal, called active from +8 up or from −8 down.
Assay [19] has as its target NADPH oxidase 4 (Homo sapiens) (UniProt Q9NPH5). In words: NOX4-dependent H2O2 signal modulators, primary screen, NOX inhibitor project, cell-based, HEK293-NOX4, tetracycline-induced, Amplex Red fluorescence (AID 1160). The conditions noted are these: 45 min, higher = more signal, called active from +8 up or from −8 down.
Assay [20] concerns the target NADPH oxidase 5 (Homo sapiens) (UniProt Q96PH1). Nature of the assay: NOX5-dependent H2O2 signal modulators, primary screen, NOX inhibitor project, cell-based, HEK293-NOX5, Amplex Red fluorescence (AID 1161). The conditions noted are these: HEK293-NOX5, ionomycin, 45 min, higher = more signal.

Activity calls are given as the source filed them. Unless noted, no rule for the calls is given here.

Chain of NADPH oxidase 4 (Homo sapiens) (Q9NPH5 whole entry, looked up): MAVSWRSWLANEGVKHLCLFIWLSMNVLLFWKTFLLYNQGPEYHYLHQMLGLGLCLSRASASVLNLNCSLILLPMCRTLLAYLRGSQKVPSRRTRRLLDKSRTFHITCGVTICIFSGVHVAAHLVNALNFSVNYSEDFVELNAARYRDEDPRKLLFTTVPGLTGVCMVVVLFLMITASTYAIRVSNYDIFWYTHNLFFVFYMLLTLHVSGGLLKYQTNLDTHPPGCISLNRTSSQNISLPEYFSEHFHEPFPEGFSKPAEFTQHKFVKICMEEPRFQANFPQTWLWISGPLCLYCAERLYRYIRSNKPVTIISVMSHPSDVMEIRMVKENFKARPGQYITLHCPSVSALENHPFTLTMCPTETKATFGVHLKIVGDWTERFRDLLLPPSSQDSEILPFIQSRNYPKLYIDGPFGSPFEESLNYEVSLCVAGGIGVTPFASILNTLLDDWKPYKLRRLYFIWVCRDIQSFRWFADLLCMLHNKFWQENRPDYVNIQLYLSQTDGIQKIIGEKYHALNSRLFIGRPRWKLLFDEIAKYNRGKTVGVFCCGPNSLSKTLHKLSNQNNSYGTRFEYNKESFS
Chain of NADPH oxidase 2 (Homo sapiens) (P04839 whole entry, looked up): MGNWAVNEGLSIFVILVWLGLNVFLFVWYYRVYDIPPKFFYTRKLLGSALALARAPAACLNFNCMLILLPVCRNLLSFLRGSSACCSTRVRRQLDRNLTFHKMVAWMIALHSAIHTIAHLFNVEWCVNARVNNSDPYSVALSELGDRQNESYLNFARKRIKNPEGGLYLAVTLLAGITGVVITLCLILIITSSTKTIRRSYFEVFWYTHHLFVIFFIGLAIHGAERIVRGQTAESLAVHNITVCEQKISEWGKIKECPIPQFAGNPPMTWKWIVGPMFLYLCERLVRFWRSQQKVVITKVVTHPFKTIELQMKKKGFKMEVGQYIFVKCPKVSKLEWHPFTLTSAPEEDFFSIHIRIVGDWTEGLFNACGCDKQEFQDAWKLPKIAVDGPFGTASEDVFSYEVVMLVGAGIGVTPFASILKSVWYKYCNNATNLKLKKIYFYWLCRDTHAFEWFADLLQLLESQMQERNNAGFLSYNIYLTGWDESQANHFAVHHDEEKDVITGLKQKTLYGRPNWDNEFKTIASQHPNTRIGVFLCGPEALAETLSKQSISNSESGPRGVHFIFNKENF
Chain of NADPH oxidase 5 (Homo sapiens) (Q96PH1 whole entry, looked up): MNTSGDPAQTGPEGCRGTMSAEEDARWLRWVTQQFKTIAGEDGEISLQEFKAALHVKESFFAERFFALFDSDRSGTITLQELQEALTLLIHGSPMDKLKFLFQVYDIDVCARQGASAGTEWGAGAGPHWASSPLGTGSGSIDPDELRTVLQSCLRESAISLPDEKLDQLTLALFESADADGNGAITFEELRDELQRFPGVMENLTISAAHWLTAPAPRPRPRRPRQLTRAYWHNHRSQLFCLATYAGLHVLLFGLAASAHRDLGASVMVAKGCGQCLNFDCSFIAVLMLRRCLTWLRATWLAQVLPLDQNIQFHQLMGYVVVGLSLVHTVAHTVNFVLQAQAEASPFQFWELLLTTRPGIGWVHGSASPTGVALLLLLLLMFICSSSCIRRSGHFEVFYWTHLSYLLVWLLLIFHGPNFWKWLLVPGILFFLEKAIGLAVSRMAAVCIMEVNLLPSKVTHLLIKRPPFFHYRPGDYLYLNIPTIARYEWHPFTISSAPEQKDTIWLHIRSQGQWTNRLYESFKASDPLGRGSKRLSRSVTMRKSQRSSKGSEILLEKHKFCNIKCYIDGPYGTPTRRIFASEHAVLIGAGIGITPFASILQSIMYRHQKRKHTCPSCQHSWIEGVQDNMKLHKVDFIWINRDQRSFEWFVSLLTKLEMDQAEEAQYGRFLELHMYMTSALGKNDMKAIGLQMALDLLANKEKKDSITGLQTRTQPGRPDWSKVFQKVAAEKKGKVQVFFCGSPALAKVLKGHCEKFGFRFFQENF
Chain of Torsin-1A (Homo sapiens) (O14656 whole entry, looked up): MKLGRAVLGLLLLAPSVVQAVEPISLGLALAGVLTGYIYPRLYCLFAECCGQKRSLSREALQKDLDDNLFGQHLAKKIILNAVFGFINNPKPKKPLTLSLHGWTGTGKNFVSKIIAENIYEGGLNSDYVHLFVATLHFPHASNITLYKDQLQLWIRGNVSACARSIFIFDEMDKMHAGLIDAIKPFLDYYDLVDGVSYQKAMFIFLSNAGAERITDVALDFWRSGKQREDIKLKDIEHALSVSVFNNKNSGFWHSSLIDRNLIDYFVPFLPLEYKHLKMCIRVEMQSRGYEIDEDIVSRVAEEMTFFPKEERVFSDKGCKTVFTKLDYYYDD
Chain of Streptavidin (Streptomyces avidinii) (P22629 whole entry, looked up): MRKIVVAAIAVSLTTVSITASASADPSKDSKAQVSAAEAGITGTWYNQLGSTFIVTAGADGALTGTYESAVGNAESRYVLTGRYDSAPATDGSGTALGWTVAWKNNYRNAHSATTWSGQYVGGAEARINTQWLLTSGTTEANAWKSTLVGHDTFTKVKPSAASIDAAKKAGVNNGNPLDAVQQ

As for `CC(CCC(=O)OC[C@H]1O[C@H](C#Cc2ccccc2)C=C[C@@H]1Oc1ccc(C)cc1)=NO[C@@H](C)c1cc(-c2c(C)cc(C)cc2C)no1`, the composite z-score in assay [1] is -0.693; in assay [6] it was -0.831; in assay [7], -0.242; with Torsin-1A (Homo sapiens) [8], -2.59; in the assay with Torsin-1A (Homo sapiens) [9] it was -1.74; in assay [10], -0.719. The composite z-score in [12] is -0.0929. For the same molecule, the z-score is -0.629 (inactive) in [2]; -0.702 (inactive) in assay [3]; 0.085 (inactive) in assay [4]; 1.02 (inactive) in assay [5]; 0.357 (inactive) in assay [11]; 1.34 (inactive) in [13]. For the same molecule, the z-score in [14] was 0.674 (inactive); in assay [15], 1.23 (inactive); in assay [16], 0.221 (inactive); in assay [17], 0.814; in assay [18], 0.731 (inactive); in assay [19], 0.344 (inactive). In addition, the z-score in assay [20] was determined as 0.287.

Take `C[C@H]1CC[C@H]2C(=O)O[C@H](CO)CN2[C@@H]1c1ccc(Br)cc1`: the composite z-score in assay [1] is 0.0217; in assay [6], 0.0279; in assay [7], -0.202; in the assay with Torsin-1A (Homo sapiens) [8], 0.345; in the assay with Torsin-1A (Homo sapiens) [9] it was -0.363; in [10] it was -0.0013. For the same molecule, the composite z-score in [12] is 0.0012. The z-score is -0.98 (inactive) in [2]; -1.38 (inactive) in assay [3]; -0.557 (inactive) in assay [4]; -0.816 (inactive) in assay [5]; -0.0016 (inactive) in [11]; 1.51 (inactive) in assay [13]. Moreover, the z-score in [14] is 0.939 (inactive); in [15], 0.0454 (inactive); in assay [16], 0.49 (inactive); in [17] it was -0.337; in assay [18], -0.431 (inactive); in assay [19], -0.191 (inactive). Moreover, in assay [20], the z-score was -0.489.

On to `CC(=O)OC[C@H]1O[C@H](CC=NO[C@H](C)c2cn([C@@H]3COC[C@H]3O)nn2)C=C[C@@H]1OC(C)=O`, for which the composite z-score in [1] is 0.104; in [6] it was 0.182; in [7], -0.0494; with Torsin-1A (Homo sapiens) [8], -0.0469; with Torsin-1A (Homo sapiens) [9] it was -0.108; in assay [10], 0.165. The composite z-score in [12] was -0.27. In addition, the z-score is -0.29 (inactive) in assay [2]; -0.745 (inactive) in assay [3]; -0.724 (inactive) in assay [4]; -0.538 (inactive) in assay [5]; -0.676 (inactive) in assay [11]; -0.279 (inactive) in assay [13]. For the same molecule, the z-score in [14] was -1.7 (inactive); in [15], -0.115 (inactive); in assay [16] it was -1.7 (inactive); in assay [17], 1.22; in [18], -1.01 (inactive); in [19], 0.127 (inactive). The z-score in assay [20] was determined as 0.0052.

Regarding `C[C@@H](c1ccccc1)N1C(=O)[C@H]2[C@H]3[C@H](O)[C@H](O)CC(=NNC(=O)OCc4ccccc4)[C@@H]3CC[C@H]2C1=O`, the composite z-score is 0.15 in assay [1]; -0.31 in assay [6]; -0.335 in [7]; 3.35 with Torsin-1A (Homo sapiens) [8]; 3.49 with Torsin-1A (Homo sapiens) [9]; 2 in assay [10]. For the same molecule, the composite z-score in [12] was -0.0294. Moreover, the z-score is 0.231 (inactive) in [2]; -0.479 (inactive) in assay [3]; -0.38 (inactive) in assay [4]; 0.0869 (inactive) in assay [5]; 0.362 (inactive) in assay [11]; 0.0012 (inactive) in assay [13]. In addition, the z-score is 0.461 (inactive) in [14]; -0.694 (inactive) in [15]; 0.329 (inactive) in assay [16]; -0.136 in assay [17]; -0.065 (inactive) in [18]; 1.07 (inactive) in assay [19]. Also, the z-score in [20] is -0.0584.

Source of the values: PubChem BioAssay.
